In PubChem BioAssay AID1159580 (chemical genetic matrix, 2015):
Where “and” joins values, the source holds several entries; their conditions need not be identical. Equal entries are not always repeated. In all, about 5,500 compounds went through this assay and about 2,000 (36%) were called active. Another 18% or so got no clear call; they are omitted. Cut-off read from the data, not from the text of the source: active = normalized growth mostly below about 0.91 (no sharp cut-off); inconclusive = no clear call, values can overlap the other calls; inactive = mostly above about 0.92. This is one part of the list.

Assay: chemical genetic growth profiling, strain panel (AID 1159580);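 note: tested at 20 µM; growth read once vehicle control cultures reached saturation at 30 °C; 1 = growth at the plate median or of vehicle wells; lower values mean less growth of the strain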
Details: S. cerevisiae deletion strains, growth OD

Measured: normalized growth

CC(=O)Nc1cc([As](=O)(O)O)ccc1O
inactive: locus YAL013W, strain DEP1, hits give low values 0.996 | locus YAL021C, strain ccr4, hits give low values 1.01 | locus YAL026C, strain drs2, hits give low values 1.01 | locus YAL030W, strain snc1, hits give low values 1.01 | locus YBL061C, strain skt5, hits give low values 1 | locus YBR009C, strain hhf1, hits give low values 1.01 | locus YBR021W, strain FUR4, hits give low values 1.05 | locus YBR023C, strain chs3, hits give low values 1.01 | locus YBR171W, strain sec66, hits give low values 1.01 | locus YBR229C, strain ROT2, hits give low values 1.01 | locus YBR231C, strain swc5, hits give low values 1.01 | locus YBR279W, strain paf1, hits give low values 0.999 | locus YCL011C, strain gbp2, hits give low values 1.02 | locus YCL016C, strain dcc1, hits give low values 0.994 | locus YCL029C, strain bik1, hits give low values 0.981 | locus YCL061C, strain MRC1, hits give low values 0.995 | locus YCL069W, strain vba3, hits give low values 1.01 | locus YCR088W, strain abp1, hits give low values 1.01 | locus YDL005C, strain med2, hits give low values 1 | locus YDL035C, strain GPR1, hits give low values 0.999 | locus YDL040C, strain nat1, hits give low values 1.01 | locus YDL074C, strain BRE1, hits give low values 0.936 | locus YDL101C, strain DUN1, hits give low values 0.992 | locus YDL185W, strain tfp1, hits give low values 0.945 | locus YDL192W, strain arf1, hits give low values 0.994 | locus YDR001C, strain nth1, hits give low values 1.02 | locus YDR069C, strain doa4, hits give low values 1.01 | locus YDR101C, strain arx1, hits give low values 0.936 | locus YDR137W, strain rgp1, hits give low values 1.01 | locus YDR150W, strain NUM1, hits give low values 0.997 | locus YDR159W, strain sac3, hits give low values 0.988 | locus YDR162C, strain NBP2, hits give low values 0.996 | locus YDR195W, strain ref2 0.995 | locus YDR297W, strain sur2, hits give low values 1.01 | locus YDR318W, strain mcm21, hits give low values 1 | locus YDR334W, strain swr1, hits give low values 1.02 | locus YDR335W, strain msn5, hits give low values 1.01 | locus YDR388W, hits give low values 0.997 | locus YDR392W, strain spt3, hits give low values 0.905 | locus YDR502C, strain sam2, hits give low values 1.02 | locus YEL003W, strain gim4, hits give low values 1.01 | locus YEL037C, strain rad23, hits give low values 1.01 | locus YEL061C, strain CIN8 (second series), hits give low values 1.02 | locus YEL061C, strain CIN8, hits give low values 1 | locus YER015W, strain faa2, hits give low values 0.998 | locus YER016W, strain bim1, hits give low values 1.01 | locus YER110C, hits give low values 0.983 | locus YER111C, strain swi4, hits give low values 1 | locus YER155C, strain BEM2 (second series), hits give low values 0.982 | locus YER155C, strain BEM2, hits give low values 1.01 | locus YER167W, strain BCK2, hits give low values 0.996 | locus YFR010W, strain ubp6, hits give low values 1.03 | locus YGL078C, strain dbp3, hits give low values 0.985 | locus YGL086W, strain mad1, hits give low values 0.996 | locus YGL167C, strain pmr1, hits give low values 1.01 | locus YGL173C, strain kem1, hits give low values 1.01 | locus YGL227W, strain vid30, hits give low values 1.01 | locus YGL240W, strain doc1, hits give low values 0.978 | locus YGL248W, strain PDE1, hits give low values 1.01 | locus YGL253W, strain hxk2, hits give low values 1.02 | locus YGR078C, strain PAC10, hits give low values 1 | locus YGR135W, strain pre9, hits give low values 1.01 | locus YGR252W, strain gcn5, hits give low values 1.11 | locus YHR013C, strain ard1, hits give low values 0.997 | locus YHR027C, strain rpn1, hits give low values 1.02 | locus YHR030C, strain SLT2, hits give low values 0.981 and 1.03 | locus YHR079C, strain IRE1 (second series), hits give low values 0.983 | locus YHR079C, strain IRE1, hits give low values 1.01 | locus YHR094C, strain hxt1, hits give low values 0.996 | locus YHR129C, strain ARP1, hits give low values 0.985 | locus YHR142W, strain chs7, hits give low values 1.03 | locus YHR200W, strain rpn10, hits give low values 0.991 | locus YIL066C, strain RNR3, hits give low values 0.998 | locus YIL073C, strain SPO22, hits give low values 0.99 | locus YIL125W, strain kgd1, hits give low values 0.985 | locus YIR030C, strain dcg1, hits give low values 0.992 | locus YJL092W, strain hpr5, hits give low values 1 | locus YJL095W, strain BCK1 (second series), hits give low values 1.03 | locus YJL095W, strain BCK1, hits give low values 1.03 and 1.02 | locus YJL115W, strain asf1, hits give low values 1.01 | locus YJL129C, strain trk1, hits give low values 1.01 | locus YJL134W, strain LCB3, hits give low values 0.997 | locus YJL154C, strain vps35, hits give low values 1.01 | locus YJL164C, strain tpk1, hits give low values 1 | locus YJL166W, strain qcr8, hits give low values 0.999 | locus YJL168C, strain set2, hits give low values 0.932 | locus YJL187C, strain SWE1 (second series), hits give low values 0.995 | locus YJL187C, strain SWE1, hits give low values 1.04 | locus YJR043C, strain POL32, hits give low values 0.997 | locus YJR066W, strain TOR1, hits give low values 0.961 | locus YJR075W, strain HOC1, hits give low values 0.983 | locus YKL009W, strain mrt4, hits give low values 0.956 | locus YKL068W, hits give low values 0.986 | locus YKL085W, strain MDH1 (second series), hits give low values 0.982 | locus YKL085W, strain MDH1, hits give low values 0.982 | locus YKL160W, strain elf1, hits give low values 0.981 | locus YKR001C, strain vps1, hits give low values 0.999 | locus YKR026C, strain gcn3, hits give low values 1 | locus YKR091W, strain srl3, hits give low values 1.01 | locus YLL001W, strain dnm1, hits give low values 0.99 | locus YLL026W, hits give low values 1 | locus YLL041C, strain sdh2, hits give low values 1 | locus YLR027C, strain aat2, hits give low values 1 | locus YLR039C, strain RIC1, hits give low values 1.01 | locus YLR058C, strain SHM2, hits give low values 0.994 | locus YLR102C, strain apc9, hits give low values 0.984 | locus YLR113W, strain HOG1, hits give low values 1.01 | locus YLR221C, strain rsa3, hits give low values 1.02 | locus YLR258W, strain gsy2, hits give low values 0.998 | locus YLR262C, strain YPT6 (second series), hits give low values 0.999 | locus YLR262C, strain YPT6, hits give low values 1.01 | locus YLR268W, strain sec22, hits give low values 0.964 | locus YLR320W, strain mms22, hits give low values 0.995 | locus YLR330W, strain CHS5, hits give low values 1 | locus YLR342W, strain FKS1 (second series), hits give low values 1.01 | locus YLR342W, strain FKS1, hits give low values 1.01 | locus YLR357W, strain rsc2, hits give low values 1 | locus YLR370C, strain arc18, hits give low values 1.01 | locus YLR371W, strain rom2, hits give low values 0.984 | locus YLR384C, strain iki3, hits give low values 0.998 | locus YLR418C, strain cdc73, hits give low values 0.997 | locus YML016C, strain PPZ1, hits give low values 0.995 | locus YML032C, strain rad52, hits give low values 1.03 | locus YML120C, strain ndi1, hits give low values 1.01 | locus YML124C, strain tub3, hits give low values 0.981 | locus YMR058W, strain fet3, hits give low values 1.01 | locus YMR078C, strain ctf18, hits give low values 0.976 | locus YMR125W, strain sto1, hits give low values 1 | locus YMR129W, hits give low values 1.01 | locus YMR205C, strain PFK2, hits give low values 0.994 | locus YMR223W, strain ubp8, hits give low values 1.01 | locus YMR231W, strain pep5, hits give low values 0.996 | locus YMR307W, strain GAS1, hits give low values 1.17 | locus YNL067W, strain RPL9B, hits give low values 0.983 | locus YNL071W, strain lat1, hits give low values 1.01 | locus YNL183C, strain NPR1, hits give low values 0.973 | locus YNL209W, strain ssb2, hits give low values 1.01 | locus YNL233W, strain BNI4, hits give low values 1.01 | locus YNL248C, strain rpa49, hits give low values 0.987 | locus YNL250W, strain rad50, hits give low values 0.976 | locus YNL271C, strain bni1, hits give low values 0.983 | locus YNL298W, strain CLA4, hits give low values 1 | locus YNL307C, strain MCK1, hits give low values 0.981 | locus YNL322C, strain KRE1 (second series), hits give low values 0.992 | locus YNL322C, strain KRE1, hits give low values 1 | locus YNR049C, strain mso1, hits give low values 1.01 | locus YNR052C, strain pop2, hits give low values 1 | locus YOL006C, strain TOP1, hits give low values 0.999 | locus YOL012C, strain htz1 0.886 | locus YOL147C, strain pex11, hits give low values 0.995 | locus YOR001W, strain rrp6, hits give low values 0.989 | locus YOR061W, strain CKA2, hits give low values 0.993 | locus YOR069W, strain VPS5, hits give low values 0.998 | locus YOR070C, strain gyp1, hits give low values 1 | locus YOR080W, strain dia2, hits give low values 1 | locus YOR083W, strain WHI5, hits give low values 0.978 | locus YOR106W, strain vam3, hits give low values 0.99 | locus YOR136W, strain idh2, hits give low values 0.974 | locus YOR144C, strain elg1, hits give low values 0.992 | locus YOR184W, strain ser1, hits give low values 0.988 | locus YOR231W, strain MKK1, hits give low values 1 | locus YOR265W, strain rbl2, hits give low values 0.998 | locus YOR270C, strain vph1, hits give low values 1.05 | locus YOR290C, strain snf2, hits give low values 0.993 | locus YOR316C, strain cot1, hits give low values 0.985 | locus YPL051W, strain arl3, hits give low values 1 | locus YPL078C, strain atp4, hits give low values 0.982 | locus YPL106C, strain sse1, hits give low values 0.985 | locus YPL240C, strain hsp82, hits give low values 0.998 | locus YPL241C, strain CIN2, hits give low values 1 | locus YPL256C, strain CLN2, hits give low values 1.03 | locus YPR119W, strain clb2, hits give low values 0.983 | locus YPR141C, strain kar3, hits give low values 0.988 | locus YPR163C, strain tif3, hits give low values 0.997 | locus YPR167C, strain met16, hits give low values 0.994 | strain wtn01, hits give low values 0.964
